Screening results: PubChem, several laboratories
FBA Mtb inh: inhibitors of M. tuberculosis fructose-bisphosphate aldolase | P9WQA3 | purified M. tuberculosis FBA, fluorescence read-out | inhibition, % at 1 µM | hit rate 2.3% among 360,000 | AID 588726; in the data active = inhibition above about 27%;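 also: 0% = vehicle and 100% = reference inhibitor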
Target sequence (P9WQA3 whole entry, looked up): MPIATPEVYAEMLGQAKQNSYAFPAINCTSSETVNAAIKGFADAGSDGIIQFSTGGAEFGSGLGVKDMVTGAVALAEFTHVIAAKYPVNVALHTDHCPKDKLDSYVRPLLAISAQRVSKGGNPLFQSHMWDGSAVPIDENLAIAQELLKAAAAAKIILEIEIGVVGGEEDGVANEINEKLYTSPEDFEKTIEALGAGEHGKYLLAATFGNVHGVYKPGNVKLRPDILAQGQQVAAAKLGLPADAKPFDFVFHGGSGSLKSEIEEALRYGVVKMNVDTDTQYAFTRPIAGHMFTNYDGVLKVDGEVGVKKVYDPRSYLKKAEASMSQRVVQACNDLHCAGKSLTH
CCHFV vOTU inh: CCHFV vOTU protease inhibition; Pep-AMC fluorescence; inhibition, % at 11.5 µM; hit rate 0.55% among 370,000; also: 0% = vehicle wells with enzyme and 100% = no enzyme wells
Mtb bLac sens: beta-lactam sensitization of Mtb H37Rv; inhibition, % at 25 µM; M. tuberculosis H37Rv growth with meropenem, percent inhibition; hit rate 0.27% among 330,000; call rule not given here;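 also: growth measured after seven days incubation then overnight dye step; 0% = bacteria only wells and 100% = bacteria with antibiotic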
MazEF act: increases E. coli MazEF RNase cleavage of RNA. P0AE70. FAM/BHQ RNA-DNA oligo cleavage fluorescence, 5 h. activation, % at 20 µM. hit rate 0.32% among 350,000. AID 504720; in the data active = activation above about 50%
Target sequence (P0AE70 whole entry, looked up): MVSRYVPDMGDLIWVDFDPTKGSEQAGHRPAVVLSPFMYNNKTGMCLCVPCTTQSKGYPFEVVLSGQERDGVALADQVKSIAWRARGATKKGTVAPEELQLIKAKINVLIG
GDH-TPI inh: inhibits GDH-TPI coupling enzymes, artifact for Mtb FBA screen; hit rate 1.2% among 360,000; inhibition, % at 4.8 µM; GDH-TPI coupled enzyme counterscreen, NADH absorbance; AID 588335;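 also: 0% = DMSO wells and 100% = wells lacking the enzyme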
Numbers without * were called inactive. Sampled rows, rich in hits. Any-hit rate of the full collection: about 4%. Rule as the data show it, unless noted: active = inhibition above about 30%; inactive = the rest.

`O=C(CCC(=O)c1ccc(F)cc1)Nc1cccc(Br)c1` gave FBA Mtb inh 0, CCHFV vOTU inh 1, Mtb bLac sens 7, MazEF act 21 and GDH-TPI inh 2.
`COc1ccc(CSC2=C(C#N)C(=O)NC3(CCCCC3)S2)cc1` gave FBA Mtb inh -3, CCHFV vOTU inh 19, MazEF act 3 and GDH-TPI inh 34*.
Screening CC1C(=O)N2CCCc3cc(NC(=O)C4CC4)cc1c32 (centres undefined) returned FBA Mtb inh -1, CCHFV vOTU inh 2, Mtb bLac sens 2, MazEF act -1 and GDH-TPI inh 5.
Cc1c(C)c2ccc(OCC(=O)Nc3ccccn3)cc2oc1=O was read as FBA Mtb inh 4, CCHFV vOTU inh -2, Mtb bLac sens -5, MazEF act -30 and GDH-TPI inh 1.
For CCS(=O)(=O)Nc1ccc(C2=NN(C(=O)c3ccco3)C(c3cccs3)C2)cc1 (centres undefined) the results were FBA Mtb inh 2, CCHFV vOTU inh 26, Mtb bLac sens 17, MazEF act 2 and GDH-TPI inh 46*.
CNC(=O)CSCc1cnn(-c2ccccc2)c1-n1cccc1 was read as FBA Mtb inh 1, CCHFV vOTU inh 1, Mtb bLac sens -3, MazEF act -1 and GDH-TPI inh -2.
N#Cc1nc(-c2ccc(F)cc2)oc1N1CCCCC1 was read as FBA Mtb inh 178*, CCHFV vOTU inh -73, Mtb bLac sens -7, MazEF act 5 and GDH-TPI inh 18.
`COc1ccc(-c2cc(C(=O)N3CCCCCC3)c3ccccc3n2)cc1` gave FBA Mtb inh 150*, CCHFV vOTU inh -145, MazEF act -3 and GDH-TPI inh 15.
Screening O=C1COc2ccccc2C(c2nnnn2Cc2ccccc2)N1Cc1cccs1 (centres undefined) returned CCHFV vOTU inh -5.
For O=C(O)CCNC(=O)/C(=C/C=C/c1ccccc1)NC(=O)c1ccccc1 the results were FBA Mtb inh -1, CCHFV vOTU inh 10, Mtb bLac sens -5, MazEF act 1 and GDH-TPI inh 18.
Screening C/C(=N\NC(=S)Nc1c(C)cccc1C)c1cc2ccccc2o1 returned FBA Mtb inh 1, CCHFV vOTU inh 6, Mtb bLac sens 10, MazEF act -11 and GDH-TPI inh 19.
`CCOC(=O)CSc1nc2cc3c(cc2cc1C#N)OCO3` gave FBA Mtb inh 5, CCHFV vOTU inh -1, Mtb bLac sens 53, MazEF act 3 and GDH-TPI inh 2.
Nn1c(SCC(=O)Nc2nccs2)nnc1-c1cc(-c2ccc(F)cc2)n[nH]1 was read as CCHFV vOTU inh 3.
Screening CC(NC(=O)C1=CC=CN2CCS(=O)(=O)N=C12)c1ccc(Cl)c(Cl)c1 (centres undefined) returned FBA Mtb inh 16, CCHFV vOTU inh -7, Mtb bLac sens -1, MazEF act 4 and GDH-TPI inh 18.
Screening COc1ccc(N=C(C)C2=C(O)c3ccccc3C2=O)cc1 returned FBA Mtb inh 2, CCHFV vOTU inh -15, Mtb bLac sens 0, MazEF act -9 and GDH-TPI inh 36*.
For CCCCC1(C)OC(=O)C(=Cc2ccc(N(C)C)cc2)C(=O)O1 (centres undefined) the results were FBA Mtb inh -3, CCHFV vOTU inh 9, Mtb bLac sens -13, MazEF act -273 and GDH-TPI inh 40*.
Screening O=C1c2ccccc2NC2(CCCC2)N1N=C1CCCC1 returned FBA Mtb inh 6, CCHFV vOTU inh -2, Mtb bLac sens 4, MazEF act 6 and GDH-TPI inh 14.
CC(=O)c1c(C)n(CCc2ccc(Cl)cc2)c2ccc(O)cc12 was read as FBA Mtb inh 0, CCHFV vOTU inh -7, Mtb bLac sens 9, MazEF act 4 and GDH-TPI inh 52*.
Screening COC(=O)C1C2c3ccccc3OC1(C)N=c1s/c(=C/c3cnn(C)c3)c(=O)n12 (centres undefined) returned FBA Mtb inh 2, CCHFV vOTU inh 11, Mtb bLac sens 99, MazEF act -3 and GDH-TPI inh 14.
`NC(=Nc1cccc(F)c1)NC(=O)OCc1ccccc1` gave CCHFV vOTU inh 1.
COc1ccccc1CNC(=O)C1CCCN(S(=O)(=O)c2c(C)[nH]c(=O)[nH]c2=O)C1 (centres undefined) was read as FBA Mtb inh 65*, CCHFV vOTU inh 23, Mtb bLac sens 0, MazEF act -1 and GDH-TPI inh 5.
For O=C(OCc1cn(Cc2ccccc2C(F)(F)F)nn1)N1CCOCC1 the results were CCHFV vOTU inh 2.
Cn1cc(/C=N/NC(N)=S)c2ccccc21 was read as FBA Mtb inh 1, CCHFV vOTU inh 14, Mtb bLac sens 96, MazEF act 10 and GDH-TPI inh 37*.
C=C(C)Cc1c(C)c(C#N)c2[nH]c3ccccc3n2c1=O was read as FBA Mtb inh active, CCHFV vOTU inh -81, Mtb bLac sens 99, MazEF act 6 and GDH-TPI inh -1.
For CCOC(=O)c1c2c3c(cccc3[nH]c1=O)C(=O)c1ccccc1-2 the results were FBA Mtb inh 0, CCHFV vOTU inh 0, Mtb bLac sens 4, MazEF act 6 and GDH-TPI inh 1.
Screening CCn1c2ccccc2c2cc(C=NNC(=O)c3cc(-c4ccc(OC)cc4)n[nH]3)ccc21 returned CCHFV vOTU inh -82.
COCCCNc1oc(/C=C/c2ccccc2)nc1C#N was read as CCHFV vOTU inh -358, Mtb bLac sens 1, MazEF act 8 and GDH-TPI inh 30.
Screening Nc1ccc(-c2nc3ccc(N)cc3o2)cc1 returned FBA Mtb inh active, CCHFV vOTU inh -300, Mtb bLac sens -1, MazEF act 11 and GDH-TPI inh 46*.
For CCNc1nc(C)c(CN(C(C)=O)c2ccccc2)nc1C#N the results were FBA Mtb inh 126*, CCHFV vOTU inh -139, Mtb bLac sens -1, MazEF act 3 and GDH-TPI inh 8.
Screening CCCCNC(=O)C[C@H]1C[C@@]2(C(=O)OC)C(=C[C@H](C3CCCC3)O[C@@H]2C)N(Cc2cccc3ccccc23)C1=O returned CCHFV vOTU inh 16.
Cc1nonc1NC(=O)CSc1nnc(-c2ccoc2C)n1-c1cccc(Cl)c1 was read as FBA Mtb inh 2, CCHFV vOTU inh 5, Mtb bLac sens -1, MazEF act 1 and GDH-TPI inh -3.
`CCSc1n[nH]c2nc3c(c(=O)n12)C1(CCCCC1)Cc1ccccc1-3` gave FBA Mtb inh 5, CCHFV vOTU inh 4, Mtb bLac sens 0, MazEF act 5 and GDH-TPI inh 15.
Screening CCOC(=O)N1C(=O)C[C@](Sc2ccc(OC)cc2)(C(=O)N2CCCC2)[C@H]1c1ccc(OC)cc1 returned CCHFV vOTU inh 3.
CCOC(=O)[C@]12CCCC=C1N(Cc1ccc(OC)cc1)C(=O)[C@@H]2CC(=O)NCCCCc1ccccc1 was read as CCHFV vOTU inh 15.
Screening Cc1nc2ccc(-c3nc4ccc(N)cc4[nH]3)cc2[nH]1 returned FBA Mtb inh active, CCHFV vOTU inh -237, Mtb bLac sens -1, MazEF act 10 and GDH-TPI inh 4.
Screening COc1cc(/C=N/NC(=O)c2cn(-c3cccc(C)n3)cn2)ccc1O returned FBA Mtb inh -1, CCHFV vOTU inh 7, Mtb bLac sens -6, MazEF act 7 and GDH-TPI inh 34*.
Screening COc1cccc(Oc2nc(-c3ccccc3O)nc3ccccc23)c1 returned FBA Mtb inh 2, CCHFV vOTU inh -3, Mtb bLac sens inconclusive, MazEF act -7 and GDH-TPI inh 6.
CCCc1cc(=O)oc2cc(OC(=O)CN3C(=O)NC4(CCCC4)C3=O)ccc12 was read as FBA Mtb inh active, CCHFV vOTU inh -323, Mtb bLac sens -5, MazEF act 0 and GDH-TPI inh 16.
